# Screening results (PubChem BioAssay)
# USP17 block: inhibitors of human USP17 deubiquitinase. purified USP17, Ub-rhodamine cleavage fluorescence, 3 h. inhibition, % at 50 µM. 6.5% of 47,000 active. AID 1645855
# OTUD3 inh: blocks human OTUD3 ubiquitin-rhodamine cleavage; purified OTUD3, Ub-rhodamine fluorescence, 2 h; 0.7% of 47,000 active; AID 1645858; inhibition, % at 25 µM; Q5T2D3
# USP28 inh: human USP28 deubiquitinase inhibition. purified USP28, Ub-rhodamine cleavage fluorescence, 30 min. Q96RU2. inhibition, % at 25 µM. 3% of 47,000 active
# Target sequence (Q96RU2 whole entry, looked up): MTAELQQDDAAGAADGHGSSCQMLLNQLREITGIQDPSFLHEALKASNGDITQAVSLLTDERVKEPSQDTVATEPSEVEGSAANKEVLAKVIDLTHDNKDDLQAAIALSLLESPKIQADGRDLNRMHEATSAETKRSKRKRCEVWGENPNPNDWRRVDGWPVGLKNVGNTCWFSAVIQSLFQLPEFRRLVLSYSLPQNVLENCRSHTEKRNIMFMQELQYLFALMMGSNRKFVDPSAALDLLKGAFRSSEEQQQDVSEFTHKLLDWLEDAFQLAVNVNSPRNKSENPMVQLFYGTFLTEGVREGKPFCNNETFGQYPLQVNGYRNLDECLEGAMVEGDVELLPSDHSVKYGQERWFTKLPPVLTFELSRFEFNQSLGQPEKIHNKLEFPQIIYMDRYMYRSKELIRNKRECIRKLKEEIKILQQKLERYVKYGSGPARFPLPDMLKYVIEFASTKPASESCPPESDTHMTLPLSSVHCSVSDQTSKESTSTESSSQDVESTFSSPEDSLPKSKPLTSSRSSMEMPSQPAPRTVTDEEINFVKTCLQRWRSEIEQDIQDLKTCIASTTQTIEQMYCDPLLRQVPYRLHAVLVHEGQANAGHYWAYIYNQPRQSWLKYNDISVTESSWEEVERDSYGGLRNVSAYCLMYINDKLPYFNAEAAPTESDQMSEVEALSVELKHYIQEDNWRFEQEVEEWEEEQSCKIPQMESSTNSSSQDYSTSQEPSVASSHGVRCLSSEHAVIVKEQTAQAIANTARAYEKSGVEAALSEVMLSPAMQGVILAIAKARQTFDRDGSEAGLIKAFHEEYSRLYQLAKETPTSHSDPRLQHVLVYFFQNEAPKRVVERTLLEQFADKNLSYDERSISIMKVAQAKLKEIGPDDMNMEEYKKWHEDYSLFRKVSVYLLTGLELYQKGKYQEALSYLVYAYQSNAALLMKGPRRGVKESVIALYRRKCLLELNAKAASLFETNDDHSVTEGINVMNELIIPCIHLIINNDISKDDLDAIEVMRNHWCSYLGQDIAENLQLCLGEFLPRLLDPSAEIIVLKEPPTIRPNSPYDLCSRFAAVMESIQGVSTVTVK
# USP30 inh: inhibitors of human USP30 deubiquitinase; purified USP30, Ub-rhodamine cleavage fluorescence; inhibition, % at 25 µM; 5.3% of 47,000 active
# The depositor's hits bear a star; · = no result shown. Shown are actives, neighbours in structure and some others; about 11% of the full set was active somewhere. No stated cut-off is given here; in the data, active means inhibition above about 30%; inactive means the rest.
SMILES,USP17 block,OTUD3 inh,USP28 inh,USP30 inh
CCn1ccc2c(cc(C(=O)Nc3cccc(C)c3C)n2C)c1=O,-16.3,-4.1,31.2*,-6.4
Cn1nc(-c2ccc(F)cc2)cc1C(=O)NCc1cnn2ccccc12,-6.0,-15.5,-7.6,-28.8
Cc1noc(-c2cc3c(ccc4ccccc43)oc2=O)n1,42.2*,10.1,13.0,-15.7
CCCN1C=NS(=O)(=O)c2cc(C(=O)Nc3ccc(C)cc3C)ccc21,-0.9,1.0,11.1,8.8
O=C(Cn1cc(S(=O)(=O)Cc2ccc(Cl)cc2)c2ccccc21)N1CCCCC1,3.3,0.8,1.1,75.0*
CSc1ccc(C2N=C(N3CCOCC3)Nc3nc(C)cc(=O)n32)cc1 (centres undefined),-5.3,-1.3,0.0,-19.7
COc1ccc(NC(=O)N2CCN(C3=CC4=NC(C)CN4C=N3)CC2)c(C)c1 (centres undefined),-33.3,-3.2,-3.7,-3.5
O=C(c1ccc2nnc(-c3ccccc3)n2c1)N1CCN(Cc2ccccc2)CC1,-23.1,-18.5,-22.3,-33.4
CCOc1ccccc1C(=O)Oc1ccc2c(C)cc(=O)oc2c1,59.4*,2.1,7.6,31.0*
O=C1CC(c2ccccc2)CC2=C1C(c1c[nH]c3ccccc13)N(C(=O)C1CC1)c1ccccc1N2 (centres undefined),10.8,-12.5,-8.3,-61.8
O=c1ccc(-c2noc(-c3n[nH]c4ccccc34)n2)c[nH]1,-26.8,-50.6,-77.0,-194.5
Nc1c(-c2ccncc2)nsc1C(=O)NCc1ccc(F)cc1F,-53.3,2.6,16.2,-25.4
Clc1ccc2nc(NC3=NCN(CCc4ccccc4)CN3)nc(-c3ccccc3)c2c1,-5.0,3.8,27.3,37.8*
COC(=O)c1ccc(Cn2cnc3ccc(Br)cc3c2=O)o1,-12.8,2.2,79.9*,-5.3
COc1cc(C2C3=C(CC(c4ccccc4)CC3=O)Nc3ccccc3N2C(=O)C2CC2)cc(OC)c1OC (centres undefined),45.3*,6.1,0.0,12.5
O=C(COC(=O)c1ccc2ncsc2c1)c1ccc2c(c1)OCCO2,-10.5,-7.2,30.9*,-41.5
COc1ccc(NC(=O)C2C3C=CC4(O3)C2C(=O)N(Cc2ccccc2)C4C(=O)NC2CCCCC2)cc1 (centres undefined),11.8,10.4,-0.1,39.5*
Cc1nc2ccc(C(=O)N3CCCC3c3nc(C)c4c(n3)N(CC(C)C)C(=O)C4)cc2s1 (centres undefined),42.4*,1.5,-0.1,-11.1
CN(Cc1ccccc1)S(=O)(=O)c1ccc(C(=O)Nc2ccc3c(c2)OCO3)cc1,6.2,3.7,6.4,18.7
Cc1ccccc1NC(=O)CCN1C(=O)c2cccnc2Sc2ccccc21,11.7,15.7,9.2,37.6*
O=C(Cn1c(=O)n(-c2ccc(CC(=O)NC3CCCC3)cc2)c(=O)c2ccccc21)Nc1ccccc1[N+](=O)[O-],21.2,29.0,14.4,15.8
Cc1cccc(C(=O)OCC(=O)c2ccc3c(c2)OCCO3)c1O,4.6,12.2,18.6,1.3
COc1cccc(-n2nnc(C(=O)Nc3ccc(Cl)cc3)c2C)c1,12.0,-5.6,-0.1,14.4
Cn1nc(C2CCCN(C(=O)COc3ccccc3F)C2)c2nccnc21 (centres undefined),1.1,-3.5,-4.9,-2.9
CC1O[C@@H](c2ccc3c(c2O)C(=O)C2=C(C3=O)[C@@]3(O)C(=O)C(O)[C@](C)(O)C[C@@]3(O)C=C2)CC[C@@H]1OC(=O)/C=C/C=C/C=C/[C@@H]1O[C@@](C)(C(=O)O)O[C@H]1C (some centres undefined),48.4*,46.3*,48.4*,-106.1
SMILES,USP17 block,OTUD3 inh,USP28 inh,USP30 inh
Oc1cc(O)cc(/C=C/c2ccc(O)c(O)c2)c1,40.1*,47.4*,48.7*,30.8*
O=C(CCC1CCCC1)N1CCC(NS(=O)(=O)c2ccc(Cl)cc2)CC1,20.4,14.1,10.8,22.7
Cc1ccc(CN2C(=O)c3ccccc3NC23C(=O)Nc2c(C)cccc23)cc1 (centres undefined),0.4,0.1,14.6,17.8
Cc1c(C)n(-c2ccccc2)c2ncn(CC(=O)NCc3ccc(F)cc3)c(=O)c12,10.4,-0.7,-2.6,40.5*
COc1ccc(-c2cc(C(=O)N3CCN(c4ccccn4)CC3)[nH]n2)cc1,46.4*,10.5,20.8,11.5
Cc1ccc(Cc2nc(-c3cccc(-c4ccn[nH]4)c3)no2)cc1,10.5,6.6,45.4*,2.2
Clc1cccc(-n2cc(-c3ccccc3)c3c(NCc4ccccn4)ncnc32)c1,69.8*,7.4,52.9*,74.9*
Cc1cc(=O)n2c(n1)NC(Nc1ccc(F)cc1)=NC2c1ccco1 (centres undefined),·,-9.3,2.7,-1.5
CCOc1ccc(-n2nnnc2-c2ccccn2)cc1,5.3,16.6,10.3,30.6*
COc1ccc(/C=N/OCc2nc3c4c(ncn3n2)Oc2c(c(C)nn2-c2ccccc2)C4c2ccco2)cc1 (centres undefined),22.3,9.0,11.2,41.6*
c1ccc(-n2ncc3c2ncn2nc(Cc4cccc5ccccc45)nc32)cc1,-5.4,-10.4,-19.2,-29.7
COc1cccc(-n2ccc(=O)c(-c3nc(-c4cccc(C)c4)no3)n2)c1,0.1,2.5,0.7,-48.1
CC(CNC(=O)Cn1c(=O)c2cccn2c2ccccc21)c1ccccc1 (centres undefined),16.6,11.4,14.4,32.2*
CCOC(=O)N1CCN(C(c2ccco2)c2sc3nc(C)nn3c2O)CC1 (centres undefined),-9.5,-7.5,-19.8,-86.2
O=C(Cn1c(Cc2ccccc2)nc2ccccc21)N1CCc2ccccc21,25.6,-0.1,5.5,32.4*
CNc1nc(C2CCN(S(=O)(=O)c3ccc(C)c(C)c3)C2)nc2c1CCN(C(C)=O)C2 (centres undefined),7.5,10.8,6.6,24.7
O=C(NCc1ccncc1)c1ccc(Cn2cnc3ccccc3c2=O)o1,-0.9,0.0,9.3,-10.0
O=C1N[C@H](Cc2c[nH]c3ccccc23)C(=O)N[C@H]1Cc1c[nH]c2ccccc12,21.9,10.4,12.3,35.7*
O=C(c1ccc2cc[nH]c2c1)N1CCC(Nc2cccnc2)C1 (centres undefined),67.9*,55.0*,-14.1,-41.7
CC(=O)N1CCOc2cc(S(=O)(=O)N3CCCC3c3cc(C)on3)ccc21 (centres undefined),-10.3,-3.0,23.7,-1.4
O=C(c1cscn1)N1CCC2(CC1)CC1(CO2)Nc2ccccc2-n2cccc21 (centres undefined),71.4*,-14.5,-4.6,-68.2
OCCNc1ncnc2scc(-c3ccc(F)cc3)c12,-1.3,-6.7,-3.5,-14.8
Cn1c(COc2cccc3cccnc23)nnc1SCC(=O)c1ccc(Cl)cc1Cl,15.4,-13.9,37.2*,-0.6
CCOC(=O)c1cn2c3c(cccc3c1=O)OCC2,4.1,9.5,5.8,9.0
CC1Oc2ccccc2C(=O)N(Cc2ccc(F)cc2)C1=O (centres undefined),10.3,6.1,18.0,9.5
CCc1cc(=O)n(CC(=O)Nc2cccc(F)c2)c(N2CCOCC2)n1,9.2,6.3,1.9,16.5
COc1ccc(NC(=O)C2c3ccccc3C(=O)N(C3CCCC3)C2c2cccs2)cc1OC (centres undefined),56.3*,16.6,26.0,16.2
COc1ccc(NC(=O)CN2C(=O)CSc3ncccc32)cc1,·,-5.1,-7.6,-7.6
c1ccc(CSc2ccc3nnc(-c4ccccn4)n3n2)cc1,20.1,10.6,33.5*,35.7*
CC(=O)Nc1cc(-c2cnn(C)c2)cn2c(-c3cnn(C)c3)cnc12,-3.5,-42.7,-37.4,-183.7
